Test systems include HCT-15 colon; HT29 colon; SNB-75 CNS; SNB-19 CNS; U251 CNS; PC-3 prostate; SK-MEL-5 melanoma; UACC-62 melanoma; LOX IMVI melanoma; SK-MEL-28 melanoma; SK-MEL-2 melanoma; EKVX NSCLC; SN12C renal; UO-31 renal; TK-10 renal; ACHN renal; CAKI-1 renal; A498 renal; CCRF-CEM leukemia; MOLT-4 leukemia.
Experiment in all cases: NCI-60 one-dose screen, 48 h (100 = growth as untreated, 0 = no growth, -100 = all killed)
Details in all cases: 10 µM unless noted

This is part of a sample that, as a whole, favours compounds with a hit. Of some 83,000 tested, about 20% had one in any assay.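 Testing used 96-well plates and a 48-hour single-concentration exposure. Example: -40 means 40% of the starting cells died.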 Values without a mark were called inactive. The source made the active and inactive calls. The calls were made as follows: active = growth percent below 10; inactive = the rest.

For the molecule `O=C(N/N=C/c1ccc(F)cc1)c1[nH]c2ccc(I)cc2c1-c1ccccc1`, the growth in the test on HCT-15 colon was 18.7%; in the test with HT29 colon it was 12.5%; in the test with SNB-75 CNS, 51.7%; with SNB-19 CNS, 12%; in the test on U251 CNS, 20.4%; in the test with PC-3 prostate, 20.6%. Moreover, the growth is -30% (active) with SK-MEL-5 melanoma; 35.2% in the test on UACC-62 melanoma; 25.8% in the test on LOX IMVI melanoma; 67.9% with SK-MEL-28 melanoma; 71.9% in the test with SK-MEL-2 melanoma; 5.92% (active) in the test on EKVX NSCLC. Besides, the growth in the test with SN12C renal was 32.6%; with UO-31 renal it was 46%; in the test on TK-10 renal, 65.2%; in the test with ACHN renal, 36%; in the test on CAKI-1 renal, 5.08% (active); with A498 renal it was 39.1%. For the same molecule, the results for the growth in the test with CCRF-CEM leukemia and with MOLT-4 leukemia were 39.2% and 72.5%, respectively.

`COc1cc(CNCCCN2C(=O)c3ccc4c5c(ccc(c35)C2=O)C(=O)N(CCCNCc2cc(OC)c(OC)c(OC)c2)C4=O)cc(OC)c1OC`: the growth with HCT-15 colon is -29.4% (active); in the test on HT29 colon, -47.6% (active); in the test on SNB-75 CNS, -97.2% (active); with SNB-19 CNS it was -92.3% (active); in the test on U251 CNS, -74.5% (active); in the test on PC-3 prostate, -54.8% (active). Further, the growth in the test with SK-MEL-5 melanoma was -99.7% (active); in the test on UACC-62 melanoma, -90.2% (active); in the test on LOX IMVI melanoma, -85.6% (active); in the test with SK-MEL-28 melanoma it was -91.7% (active); in the test with SK-MEL-2 melanoma, -71.8% (active); in the test on EKVX NSCLC, -72.9% (active). Moreover, the growth in the test with SN12C renal is -98.9% (active); with UO-31 renal, 4.39% (active); with TK-10 renal, -28.5% (active); with ACHN renal, -24.5% (active); with CAKI-1 renal it was 36.9%; in the test on A498 renal it was -11.5% (active). Also, the growth in the test with CCRF-CEM leukemia was 0.649% (active); in the test with MOLT-4 leukemia, -12.6% (active).

`FC(F)(F)Oc1ccc2c(c1)C[C@H]1C[C@@H](c3ccoc3)N2O1`: the growth with HCT-15 colon was 95.1%; with HT29 colon it was 99.9%; in the test with SNB-75 CNS, 99.5%; in the test on SNB-19 CNS, 105%; in the test with U251 CNS, 94.5%; with PC-3 prostate it was 92.8%. In addition, the growth is 115% in the test on SK-MEL-5 melanoma; 98.8% in the test with UACC-62 melanoma; 91.8% with LOX IMVI melanoma; 108% in the test on SK-MEL-28 melanoma; 118% with SK-MEL-2 melanoma; 93.9% in the test with EKVX NSCLC. Besides, the growth in the test on SN12C renal is 110%; in the test on UO-31 renal it was 100%; in the test with TK-10 renal, 97.4%; in the test on ACHN renal it was 94%; in the test on CAKI-1 renal it was 82.6%; in the test with A498 renal, 93.2%. The growth in the test with CCRF-CEM leukemia is 102%; in the test on MOLT-4 leukemia it was 96.4%.

Regarding `COc1ccc(-c2nc3sc(C)cn3c2/C=C/C(=O)c2cc(OC)c(OC)c(OC)c2)cc1`, the growth in the test on HCT-15 colon was 48.1%; with HT29 colon, 60.1%; in the test with SNB-75 CNS, 55.8%; with SNB-19 CNS it was 75.6%; in the test on U251 CNS it was 47.1%; in the test with PC-3 prostate, 19%. Also, the growth in the test with SK-MEL-5 melanoma was 4.08% (active); with UACC-62 melanoma, 36.7%; with LOX IMVI melanoma, 48.8%; in the test on SK-MEL-28 melanoma it was 41.4%; in the test with SK-MEL-2 melanoma, 63%; in the test on EKVX NSCLC it was 34%. In addition, the growth was 59.5% with SN12C renal; 31.6% in the test with UO-31 renal; 96.9% with TK-10 renal; 54.4% in the test on ACHN renal; 76.7% in the test with CAKI-1 renal; 52.5% in the test on A498 renal. Moreover, the values for the growth with CCRF-CEM leukemia and in the test with MOLT-4 leukemia were 37.4% and 12.2%, respectively.

Consider `COc1ccc2nc(-n3nc(C)cc3C)c(-n3nc(C)cc3C)nc2c1`, for which the growth was 102% in the test on HCT-15 colon; 100% in the test with HT29 colon; 116% in the test on SNB-75 CNS; 102% with SNB-19 CNS; 106% in the test with U251 CNS; 105% in the test with PC-3 prostate. Further, the growth is 100% with SK-MEL-5 melanoma; 105% in the test with UACC-62 melanoma; 101% with LOX IMVI melanoma; 107% with SK-MEL-28 melanoma; 111% in the test on SK-MEL-2 melanoma; 91.7% with EKVX NSCLC. Further, the growth in the test on SN12C renal was 104%; in the test with UO-31 renal it was 86.5%; in the test on TK-10 renal, 113%; in the test with ACHN renal, 113%; in the test on CAKI-1 renal, 93.4%; in the test with A498 renal, 96.7%. For the same molecule, in the test with MOLT-4 leukemia, the growth is 104%.

In the case of `NS(=O)(=O)c1ccc(C(=O)N/N=C(\CS(=O)(=O)c2ccccc2)c2cc3cc(Br)ccc3o2)cc1`, the growth is 99.5% in the test with HCT-15 colon; 97.4% in the test with HT29 colon; 56.1% in the test with SNB-75 CNS; 69.9% in the test with SNB-19 CNS; 96.1% in the test with U251 CNS; 94.4% with PC-3 prostate. In addition, the growth with SK-MEL-5 melanoma is 85.6%; in the test on UACC-62 melanoma, 82%; in the test on LOX IMVI melanoma it was 94.7%; in the test on SK-MEL-28 melanoma, 98.4%; in the test with SK-MEL-2 melanoma it was 100%; with EKVX NSCLC, 103%. For the same molecule, the growth in the test with SN12C renal was 89%; with UO-31 renal it was 101%; with TK-10 renal it was 107%; in the test on ACHN renal it was 99.3%; in the test on CAKI-1 renal, 89.9%; with CCRF-CEM leukemia, 118%. In addition, the growth in the test on MOLT-4 leukemia was 137%.

Consider `CCCN1CCN(c2ccc3nc(-c4ccc5nc(-c6ccc(C(F)(F)F)cc6)[nH]c5c4)[nH]c3c2)CC1`, for which the growth is -55.1% (active) in the test on HCT-15 colon; -44% (active) in the test with HT29 colon; 32.5% in the test with SNB-75 CNS; -93.8% (active) in the test on SNB-19 CNS; -82.2% (active) in the test with U251 CNS; -68% (active) in the test with PC-3 prostate. For the same molecule, the growth in the test on SK-MEL-5 melanoma was 37.2%; with UACC-62 melanoma, 72.9%; with LOX IMVI melanoma, -92.9% (active); in the test with SK-MEL-28 melanoma it was -94.6% (active); with SK-MEL-2 melanoma, 7.45% (active); with EKVX NSCLC, -34.3% (active). The growth was -69.2% (active) in the test with SN12C renal; 79.7% in the test on UO-31 renal; -13% (active) in the test with TK-10 renal; -99.9% (active) with ACHN renal; 59% in the test on CAKI-1 renal; -21.1% (active) in the test on CCRF-CEM leukemia. Also, the growth in the test with MOLT-4 leukemia is -38.6% (active).

The values are drawn from PubChem BioAssay (NCI).
